M1 ag parental – M1 agonist counterscreen hit in parental CHO-K1 cells; actives 0.48% (n = 360,000); activation, % at 3 µM; Fluo-8 calcium fluorescence; scaled to maximal ATP response, vehicle zero; AID 602248; in the data active means activation above about 15%;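 further: untransfected CHO-K1 host cells lacking M1 receptor as counterscreen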
M4 ag – agonists of human muscarinic M4 receptor (CHRM4); P08173; actives 0.14% (n = 360,000); CHO-K1 hM4/Gqi5, Fluo-8 calcium fluorescence; vehicle 0%, full acetylcholine response 100%; AID 624127; activation, % at 3 µM;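 active means activation above the run mean over all test wells plus 3 SD, cut at about 32% in these data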;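 further: peak over basal fluorescence ratio per well then scaled between controls; 0% = DMSO wells and 100% = acetylcholine at EC100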
Target sequence (P08173 whole entry, looked up): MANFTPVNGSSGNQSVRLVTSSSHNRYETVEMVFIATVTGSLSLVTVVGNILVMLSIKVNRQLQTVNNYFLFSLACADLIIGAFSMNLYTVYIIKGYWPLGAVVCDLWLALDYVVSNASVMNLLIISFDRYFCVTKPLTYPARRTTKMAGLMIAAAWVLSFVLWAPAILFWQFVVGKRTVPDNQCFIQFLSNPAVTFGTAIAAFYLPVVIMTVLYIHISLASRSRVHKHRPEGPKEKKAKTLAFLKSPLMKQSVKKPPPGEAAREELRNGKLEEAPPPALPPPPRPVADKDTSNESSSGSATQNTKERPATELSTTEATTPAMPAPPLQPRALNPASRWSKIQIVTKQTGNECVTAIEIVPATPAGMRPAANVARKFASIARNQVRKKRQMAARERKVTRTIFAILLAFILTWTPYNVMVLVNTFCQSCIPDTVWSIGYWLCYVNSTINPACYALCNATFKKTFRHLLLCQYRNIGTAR
CHO-K1 Ca PAM – nonselective activator or artifact in parental CHO-K1 calcium assay; actives 0.02% (n = 360,000); ATP EC20, Fluo-8 calcium fluorescence; 0% at ATP EC20, 100% at ATP max; activation, % at 3 µM;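 active means activation above the run cutoff, the mean activation of all test compounds plus 3 SD, cut at about 40% in these data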;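 further: peak over basal fluorescence ratio in a 140 s read after ATP addition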
CHO-K1 Ca antag – nonselective inhibitor or artifact in parental CHO-K1 cells. ATP-induced calcium, Fluo-8 fluorescence. inhibition, % at 3 µM. actives 0.6% (n = 360,000);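 active means inhibition above a per-plate cutoff, the plate's mean sample inhibition plus 3 SD, cut at about 24% in these data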;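 further: 0% = DMSO plus EC80 ATP and 100% = DMSO alone without ATP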
M4 PAM – positive allosteric modulators of human muscarinic M4 receptor; P08173; AID 624126; activation, % at 3 µM; actives 0.4% (n = 360,000); CHO-K1 hM4/Gqi5, Fluo-8 calcium fluorescence, ACh EC20; 0% = ACh EC20, 100% = maximal ACh;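 active means activation above its plate's cutoff, the mean activation of sample wells plus 3 SD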
CHRM4 antagonist – blocks acetylcholine activation of human M4 receptor; P08173; CHO-hM4 cells, ACh EC80, Fluo-8 calcium fluorescence; inhibition, % at 3 µM; actives 0.73% (n = 360,000);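 active means inhibition above its plate's cutoff, the mean inhibition of sample wells plus 3 SD, cut at about 27% in these data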;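 further: 0% = acetylcholine EC80 with DMSO and 100% = DMSO without agonist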
* marks the source's active call; other numbers are inactive results. Hits are enriched below; roughly 2% of the tested compounds scored in any of these assays.

SMILES	M1 ag parental	M4 ag	CHO-K1 Ca PAM	CHO-K1 Ca antag	M4 PAM	CHRM4 antagonist
C[N+]1(C)[C@@H]2CC[C@H]1CC(OC(=O)[C@@H](CO)c1ccccc1)C2 (stereo partly drawn)	0	0	-7	18	-18	99*
Brc1ccc(-[n+]2c(-c3ccccc3)cc(-c3ccccc3)cc2-c2ccccc2)cc1	3	2	-1	3	-12	40*
Cc1nn(-c2ccccc2)c(Cl)c1C1C(C#N)=C(N)Oc2c1c(=O)oc1ccccc21 (stereo not drawn)	0	2	-6	25*	-4	3
CCCCn1c(=O)c(C(=O)Nc2ncccc2C)c(O)c2ccccc21	0	33*	-1	1	-6	5
O=C(O)c1ccc(-[n+]2c(-c3ccccc3)cc(-c3ccccc3)cc2-c2ccccc2)cc1	1	1	10	-10	1	5
Nc1nonc1OCCCCOc1nonc1N	1	0	9	-11	-2	-1
C[N+]12CCC(CC1)C(=C(c1ccccc1)c1ccccc1)C2	0	1	21	-9	-16	97*
CC(C)(C)c1ccc(C(=O)C2CCCN(C3CCC3)C2)cc1 (stereo not drawn)	1	2	16	-8	-24	32*
O=C(Nc1ccc(F)cc1)c1c(O)c2c(n(Cc3ccccc3)c1=O)CCCC2	1	2	15	-4	21*	14
CCOC(=O)c1ccc(NC(=O)N2C[C@@H]3C[C@@H](C2)c2cccc(=O)n2C3)cc1	0	0	-18	25*	-14	69*
CC1(C)CSC(=NCc2ccccc2)N1	26*	64*	-14	20	-28	19
C#CC[N+]1(C)[C@@H]2CC[C@H]1CC(OC(=O)C(CO)c1ccccc1)C2 (stereo partly drawn)	0	1	6	-17	-19	99*
CCn1c(=O)cc(OCC(=O)N2CCN(Cc3ccc4c(c3)OCO4)CC2)c2ccccc21	2	6	-2	-4	-2	-3
c1ccc2c(c1)CNc1ccccc1O2	0	0	-7	15	1	-3
O=C(c1cccnc1)c1cc2ccccc2[nH]1	1	1	0	-8	-11	4
c1ccc2c(c1)Sc1ccccc1N2CC1CN2CCC1CC2 (stereo not drawn)	0	1	1	5	-16	98*
O=c1[nH]c2ccccc2n1C1CCN(C(c2nnnn2Cc2ccccc2)C2CC2)CC1 (stereo not drawn)	9	24	15	-4	-13	29*
CC[N+](C)(CC)CCCOC(=O)C(O)(c1ccccc1)C1CCCCC1 (stereo not drawn)	0	1	32	-9	-24	99*
COc1ccc(-[n+]2c(-c3ccccc3)cc(-c3ccc(C)cc3)cc2-c2ccccc2)cc1	13	7	2	14	-20	82*
O=c1[nH]c(=S)n(-c2ccc(Cl)cc2)c(O)c1/C=N/N1CCOCC1	1	0	15	-2	-4	-9
C[N+]1(C)C2CC[C@H]1CC(OC(=O)C(CO)c1ccccc1)C2 (stereo partly drawn)	0	0	-1	11	-18	99*
C(#CCN1CCCCC1)CN1CCCCC1	0	1	0	7	-4	2
O=c1c2ccccc2nc(-c2ccccc2)n1-c1ccncc1	0	2	-4	31*	4	8
CC(=O)OC1C2CCC1C(N1CCCCC1)CC2 (stereo not drawn)	0	1	-13	14	5	-4
CC(Cc1ccccc1Sc1ccccc1)N(C)C (stereo not drawn)	2	3	23	-6	-40	92*
SMILES	M1 ag parental	M4 ag	CHO-K1 Ca PAM	CHO-K1 Ca antag	M4 PAM	CHRM4 antagonist
O=C1NC(=S)NC(=O)C1C1CCCCC1	1	0	-2	-10	5	0
Cc1ccc(S(=O)(=O)NC(Cc2cnc[nH]2)C(=O)O)cc1 (stereo not drawn)	0	2	8	-4	-6	-5
CN(C)c1ccc(C=C2C(=O)NC(=S)NC2=O)cc1	1	1	15	-12	3	-2
CCN1/C(=C/C=C/C2=[N+](CC)c3ccccc3C2(C)C)C(C)(C)c2ccccc21	437*	365*	-15	95*	-14	95*
COCCCn1c(N)c(C(=O)OCCOC)c2nc3ccccc3nc21	0	2	11	-3	3	-7
CC(C)=CCN1CC[C@@]2(C)c3cc(O)ccc3C[C@@H]1C2C (stereo partly drawn)	0	1	-8	-3	-9	9
CSCCC(c1nnnn1-c1c(C)cccc1C)N1CCC2(CC1)C(=O)NCN2c1ccccc1 (stereo not drawn)	2	3	14	-10	1	-2
CC(Cc1ccccc1Sc1ccc(O)cc1)N(C)C (stereo not drawn)	2	4	9	-3	-20	42*
CC[N+]12CCC(CC1)C(=C(c1ccccc1)c1ccccc1)C2	0	0	-8	12	-19	97*
COc1ccccc1Sc1ccccc1CC(C)N (stereo not drawn)	2	10	13	-2	9	8
O=C1Nc2ccc(Br)cc2C(c2ccc(Cl)cc2)=NC1O (stereo not drawn)	23*	1	9	13	1	1
O=P(Nc1ccccc1)(Oc1ccccc1)Oc1ccccc1	7	14	13	-3	-15	25
Cc1cccc(C)c1-n1nnnc1C(c1cccc2ccccc12)N1CCC(n2c(=O)[nH]c3ccccc32)CC1 (stereo not drawn)	-1	2	-11	13	-1	-2
CCOc1cc2c(cc1OCC)-n1cccc1C(c1ccc(OC)cc1)NC2 (stereo not drawn)	18*	5	14	3	-2	2
Cc1cccc(NP(=O)(Oc2ccccc2)Oc2ccccc2)c1C	17*	20	16	-4	-12	0
COc1cc(CN2CCN(c3cc(C)ccc3C)CC2)ccc1O	2	3	19	-36	3	-5
COC(=O)C(O)(c1ccc(N(C)C)cc1)C(F)(F)F (stereo not drawn)	1	0	-11	3	7	-1
COc1ccc(-n2nnnc2C(c2cc3ccccc3o2)N2CCC(n3c(=O)[nH]c4ccccc43)CC2)cc1 (stereo not drawn)	3	13	-8	1	-9	20

Compound activity: PubChem, The Scripps Research Institute Molecular Screening Center
